Experimental findings from ChEMBL document CHEMBL1961873, “Compounds: GSK PKIS; Assays: Nanosyn kinase panel” (2012) are described below.

In assay [1] the target is Death-associated protein kinase 1 (Homo sapiens) (UniProt P53355). Conditions: at 1 µM.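 Note: each value is a mean inhibition figure.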
Assay [2] concerns the target T1, Serine/threonine-protein kinase DCLK2 (Homo sapiens) (UniProt Q8N568).
T1 sequence (whole entry): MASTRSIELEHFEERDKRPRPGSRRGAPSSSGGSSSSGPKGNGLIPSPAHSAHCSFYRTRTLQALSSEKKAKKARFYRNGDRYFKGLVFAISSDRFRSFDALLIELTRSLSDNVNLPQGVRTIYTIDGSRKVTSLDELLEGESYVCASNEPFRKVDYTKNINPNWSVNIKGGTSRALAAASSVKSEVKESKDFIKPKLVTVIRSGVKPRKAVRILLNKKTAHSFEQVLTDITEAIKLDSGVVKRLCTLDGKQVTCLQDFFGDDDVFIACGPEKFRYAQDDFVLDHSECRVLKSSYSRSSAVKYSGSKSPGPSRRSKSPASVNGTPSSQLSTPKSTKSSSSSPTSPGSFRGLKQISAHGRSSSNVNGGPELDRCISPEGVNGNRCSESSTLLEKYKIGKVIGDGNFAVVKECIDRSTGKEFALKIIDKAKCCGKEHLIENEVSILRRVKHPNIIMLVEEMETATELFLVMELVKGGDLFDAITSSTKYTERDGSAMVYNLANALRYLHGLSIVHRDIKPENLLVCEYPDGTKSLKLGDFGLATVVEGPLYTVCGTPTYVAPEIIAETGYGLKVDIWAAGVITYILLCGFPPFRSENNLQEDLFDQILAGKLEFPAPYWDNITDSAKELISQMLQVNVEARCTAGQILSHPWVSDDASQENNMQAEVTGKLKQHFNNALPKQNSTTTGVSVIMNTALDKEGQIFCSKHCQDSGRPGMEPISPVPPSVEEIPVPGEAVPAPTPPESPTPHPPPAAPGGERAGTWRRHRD
Conditions: at 0.1 µM.

The target of assay [3] is T1, Serine/threonine-protein kinase DCLK2 (Homo sapiens). Conditions: at 1 µM.
The target in assay [4] is MAP kinase-activated protein kinase 2 (Homo sapiens) (UniProt P49137). To be noted: at 0.1 µM.
Assay [5] shares this target. Conditions: at 1 µM.
Assay [6] concerns the target MAP kinase-activated protein kinase 3 (Homo sapiens) (UniProt Q16644). To be noted: at 0.1 µM.
Assay [7] has the same target. To be noted: at 1 µM.
In assay [8] the target is Serine/threonine-protein kinase MARK1 (Homo sapiens) (UniProt Q9P0L2). To be noted: at 0.1 µM.
The target is the same in assay [9]. Conditions: at 1 µM.
For assay [10], the target named is MAP/microtubule affinity-regulating kinase 3 (Homo sapiens) (UniProt P27448). To be noted: at 0.1 µM.
For assay [11] the target is unchanged. To be noted: at 1 µM.
The target of assay [12] is T2, MAP/microtubule affinity-regulating kinase 4 (Homo sapiens) (UniProt Q96L34).
T2 sequence (whole entry): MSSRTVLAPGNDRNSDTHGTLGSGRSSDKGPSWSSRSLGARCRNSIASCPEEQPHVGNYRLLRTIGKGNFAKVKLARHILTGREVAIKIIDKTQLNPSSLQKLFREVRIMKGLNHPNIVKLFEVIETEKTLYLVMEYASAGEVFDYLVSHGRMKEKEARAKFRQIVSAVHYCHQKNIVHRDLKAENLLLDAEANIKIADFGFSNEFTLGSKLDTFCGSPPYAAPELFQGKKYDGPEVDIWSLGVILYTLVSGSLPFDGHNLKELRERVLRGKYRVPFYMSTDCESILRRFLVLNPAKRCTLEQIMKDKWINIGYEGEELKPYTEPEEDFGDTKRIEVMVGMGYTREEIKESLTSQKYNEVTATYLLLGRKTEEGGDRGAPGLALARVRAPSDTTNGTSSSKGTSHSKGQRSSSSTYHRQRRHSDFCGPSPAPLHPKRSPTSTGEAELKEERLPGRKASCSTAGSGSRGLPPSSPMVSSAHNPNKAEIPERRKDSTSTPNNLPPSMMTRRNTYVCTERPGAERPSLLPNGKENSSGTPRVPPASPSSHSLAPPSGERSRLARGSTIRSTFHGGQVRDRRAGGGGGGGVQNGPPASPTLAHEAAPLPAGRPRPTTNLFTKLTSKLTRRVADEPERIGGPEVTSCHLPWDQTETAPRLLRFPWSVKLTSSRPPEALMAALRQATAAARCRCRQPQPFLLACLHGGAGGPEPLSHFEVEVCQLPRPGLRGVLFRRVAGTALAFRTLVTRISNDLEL
Conditions: at 0.1 µM.

Assay [13] addresses T2, MAP/microtubule affinity-regulating kinase 4 (Homo sapiens). To be noted: at 1 µM.
For assay [14], the target named is Maternal embryonic leucine zipper kinase (Homo sapiens) (UniProt Q14680). Conditions: at 0.1 µM.
Assay [15] shares this target. Conditions: at 1 µM.
The target in assay [16] is MAP kinase-interacting serine/threonine-protein kinase 1 (Homo sapiens) (UniProt Q9BUB5). Conditions: at 0.1 µM.
The target is the same in assay [17]. To be noted: at 1 µM.
Assay [18] concerns the target MAP kinase-interacting serine/threonine-protein kinase 2 (Homo sapiens) (UniProt Q9HBH9). Conditions: at 0.1 µM.
Assay [19] has the same target. Conditions: at 1 µM.
The target of assay [20] is Serine/threonine-protein kinase MARK2 (Homo sapiens) (UniProt Q7KZI7). To be noted: at 0.1 µM.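 Note: mean percent inhibition of PAR-1Balpha kinase activity, reported from the GSK PKIS screen.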

Where “and” joins values, the source holds several entries; their conditions need not be identical. Identical values can stand only once.

Chain of Maternal embryonic leucine zipper kinase (Homo sapiens) (Q14680 whole entry, looked up): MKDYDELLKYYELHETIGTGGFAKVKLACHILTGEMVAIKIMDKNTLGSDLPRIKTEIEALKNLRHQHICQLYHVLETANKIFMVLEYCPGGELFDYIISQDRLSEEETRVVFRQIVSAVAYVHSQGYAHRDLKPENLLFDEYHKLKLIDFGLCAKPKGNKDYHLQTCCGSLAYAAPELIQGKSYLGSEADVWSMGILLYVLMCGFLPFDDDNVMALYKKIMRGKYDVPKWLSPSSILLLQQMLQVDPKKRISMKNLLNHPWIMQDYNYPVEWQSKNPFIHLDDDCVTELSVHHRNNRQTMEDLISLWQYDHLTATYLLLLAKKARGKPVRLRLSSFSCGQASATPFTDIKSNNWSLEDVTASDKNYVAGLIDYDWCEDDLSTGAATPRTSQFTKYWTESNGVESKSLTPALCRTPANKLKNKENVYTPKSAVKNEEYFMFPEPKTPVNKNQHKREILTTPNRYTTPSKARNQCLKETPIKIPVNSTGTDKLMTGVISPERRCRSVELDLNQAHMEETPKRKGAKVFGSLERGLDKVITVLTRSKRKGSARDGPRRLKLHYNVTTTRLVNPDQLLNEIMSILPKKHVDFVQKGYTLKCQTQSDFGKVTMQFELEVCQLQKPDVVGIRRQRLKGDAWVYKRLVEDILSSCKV
Chain of Serine/threonine-protein kinase MARK2 (Homo sapiens) (Q7KZI7 whole entry): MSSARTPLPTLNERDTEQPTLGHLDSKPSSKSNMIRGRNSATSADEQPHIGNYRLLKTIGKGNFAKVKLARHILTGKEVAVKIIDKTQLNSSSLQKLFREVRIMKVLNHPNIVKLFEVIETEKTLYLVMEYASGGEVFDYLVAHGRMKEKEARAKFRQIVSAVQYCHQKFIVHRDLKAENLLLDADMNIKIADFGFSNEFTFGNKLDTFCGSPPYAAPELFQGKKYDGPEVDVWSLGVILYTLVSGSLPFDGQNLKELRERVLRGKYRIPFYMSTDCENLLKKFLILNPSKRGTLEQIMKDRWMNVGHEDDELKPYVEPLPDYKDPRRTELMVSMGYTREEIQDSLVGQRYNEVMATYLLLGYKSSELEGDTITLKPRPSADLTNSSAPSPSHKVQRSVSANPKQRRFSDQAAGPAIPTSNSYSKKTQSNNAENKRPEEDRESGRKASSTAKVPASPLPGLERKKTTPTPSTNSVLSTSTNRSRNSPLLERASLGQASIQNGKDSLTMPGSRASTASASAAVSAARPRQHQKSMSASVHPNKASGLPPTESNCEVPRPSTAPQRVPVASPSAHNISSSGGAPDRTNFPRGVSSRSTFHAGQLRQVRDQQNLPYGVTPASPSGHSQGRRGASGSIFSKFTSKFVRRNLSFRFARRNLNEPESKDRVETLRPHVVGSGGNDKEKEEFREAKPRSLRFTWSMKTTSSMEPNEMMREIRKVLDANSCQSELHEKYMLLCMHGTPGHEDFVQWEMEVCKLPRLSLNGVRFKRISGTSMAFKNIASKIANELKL
Chain of Serine/threonine-protein kinase MARK1 (Homo sapiens) (Q9P0L2 whole entry, looked up): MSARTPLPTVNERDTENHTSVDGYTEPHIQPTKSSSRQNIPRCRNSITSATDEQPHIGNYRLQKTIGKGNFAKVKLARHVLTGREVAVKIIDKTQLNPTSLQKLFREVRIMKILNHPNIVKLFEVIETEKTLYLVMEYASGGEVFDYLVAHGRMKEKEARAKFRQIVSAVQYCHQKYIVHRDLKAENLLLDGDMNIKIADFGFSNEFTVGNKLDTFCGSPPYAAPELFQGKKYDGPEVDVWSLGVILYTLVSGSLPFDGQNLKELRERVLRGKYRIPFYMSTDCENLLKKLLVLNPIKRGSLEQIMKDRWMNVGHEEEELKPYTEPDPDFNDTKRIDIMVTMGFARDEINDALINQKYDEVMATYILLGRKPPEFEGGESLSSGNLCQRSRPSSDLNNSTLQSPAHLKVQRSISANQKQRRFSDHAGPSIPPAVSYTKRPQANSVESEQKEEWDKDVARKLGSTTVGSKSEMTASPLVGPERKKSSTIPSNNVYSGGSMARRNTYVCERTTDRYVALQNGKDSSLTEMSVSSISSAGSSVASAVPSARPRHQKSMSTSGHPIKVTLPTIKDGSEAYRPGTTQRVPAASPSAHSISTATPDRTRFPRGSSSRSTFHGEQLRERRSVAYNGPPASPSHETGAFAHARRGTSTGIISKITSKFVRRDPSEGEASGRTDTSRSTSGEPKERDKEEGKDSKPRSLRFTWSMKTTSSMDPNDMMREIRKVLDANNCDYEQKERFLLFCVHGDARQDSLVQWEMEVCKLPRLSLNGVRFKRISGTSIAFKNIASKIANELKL
Chain of MAP kinase-activated protein kinase 3 (Homo sapiens) (Q16644 whole entry, looked up): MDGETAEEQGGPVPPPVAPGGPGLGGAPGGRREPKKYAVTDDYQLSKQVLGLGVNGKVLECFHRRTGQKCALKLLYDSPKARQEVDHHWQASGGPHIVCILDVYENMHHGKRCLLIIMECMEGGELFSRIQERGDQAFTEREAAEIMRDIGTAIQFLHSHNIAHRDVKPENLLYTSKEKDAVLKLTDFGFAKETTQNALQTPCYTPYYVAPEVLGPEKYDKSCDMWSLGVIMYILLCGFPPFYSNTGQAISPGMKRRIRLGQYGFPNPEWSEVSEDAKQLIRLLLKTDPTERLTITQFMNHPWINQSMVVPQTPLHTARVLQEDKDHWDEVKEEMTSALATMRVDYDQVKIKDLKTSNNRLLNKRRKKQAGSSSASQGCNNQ
Chain of MAP kinase-interacting serine/threonine-protein kinase 1 (Homo sapiens) (Q9BUB5 whole entry, looked up): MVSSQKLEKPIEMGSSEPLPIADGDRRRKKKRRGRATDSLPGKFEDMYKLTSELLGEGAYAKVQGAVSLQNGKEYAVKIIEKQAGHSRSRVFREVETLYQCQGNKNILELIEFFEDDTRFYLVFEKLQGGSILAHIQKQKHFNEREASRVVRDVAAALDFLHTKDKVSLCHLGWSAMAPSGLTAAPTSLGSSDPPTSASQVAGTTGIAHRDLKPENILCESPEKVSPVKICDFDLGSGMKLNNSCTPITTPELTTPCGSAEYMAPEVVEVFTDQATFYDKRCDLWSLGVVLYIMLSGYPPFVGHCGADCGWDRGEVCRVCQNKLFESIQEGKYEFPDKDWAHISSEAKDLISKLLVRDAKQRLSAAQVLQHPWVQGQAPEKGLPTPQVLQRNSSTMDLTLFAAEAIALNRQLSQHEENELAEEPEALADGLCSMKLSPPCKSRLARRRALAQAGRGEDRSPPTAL
Chain of MAP/microtubule affinity-regulating kinase 3 (Homo sapiens) (P27448 whole entry, looked up): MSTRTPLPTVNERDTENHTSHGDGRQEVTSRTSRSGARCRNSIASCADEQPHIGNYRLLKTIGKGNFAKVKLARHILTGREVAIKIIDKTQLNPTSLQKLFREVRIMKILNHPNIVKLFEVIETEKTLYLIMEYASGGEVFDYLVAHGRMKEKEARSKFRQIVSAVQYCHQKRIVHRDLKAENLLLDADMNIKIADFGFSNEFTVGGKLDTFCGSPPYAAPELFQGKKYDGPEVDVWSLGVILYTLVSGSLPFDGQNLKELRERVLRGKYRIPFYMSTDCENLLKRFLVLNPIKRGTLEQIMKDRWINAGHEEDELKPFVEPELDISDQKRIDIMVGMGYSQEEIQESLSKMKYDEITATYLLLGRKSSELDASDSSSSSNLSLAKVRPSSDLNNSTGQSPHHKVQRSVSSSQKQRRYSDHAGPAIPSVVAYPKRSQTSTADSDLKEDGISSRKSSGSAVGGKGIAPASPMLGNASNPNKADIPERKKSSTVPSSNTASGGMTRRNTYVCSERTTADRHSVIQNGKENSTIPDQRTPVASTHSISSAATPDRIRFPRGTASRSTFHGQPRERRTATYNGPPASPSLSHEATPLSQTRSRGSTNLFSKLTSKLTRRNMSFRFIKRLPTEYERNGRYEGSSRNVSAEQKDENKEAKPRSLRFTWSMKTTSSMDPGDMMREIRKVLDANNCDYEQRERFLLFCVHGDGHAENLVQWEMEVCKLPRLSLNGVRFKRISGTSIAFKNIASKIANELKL
Chain of MAP kinase-activated protein kinase 2 (Homo sapiens) (P49137 whole entry, looked up): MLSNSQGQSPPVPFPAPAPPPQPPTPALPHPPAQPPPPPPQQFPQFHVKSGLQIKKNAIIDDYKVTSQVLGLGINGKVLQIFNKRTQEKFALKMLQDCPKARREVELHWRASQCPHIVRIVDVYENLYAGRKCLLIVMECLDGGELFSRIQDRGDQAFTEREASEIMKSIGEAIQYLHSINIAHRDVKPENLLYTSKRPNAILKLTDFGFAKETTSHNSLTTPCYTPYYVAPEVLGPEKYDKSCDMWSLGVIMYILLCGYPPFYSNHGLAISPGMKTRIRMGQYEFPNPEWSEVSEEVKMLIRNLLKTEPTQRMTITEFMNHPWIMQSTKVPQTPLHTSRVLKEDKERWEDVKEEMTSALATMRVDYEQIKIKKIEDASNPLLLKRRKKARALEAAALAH
Chain of MAP kinase-interacting serine/threonine-protein kinase 2 (Homo sapiens) (Q9HBH9 whole entry, looked up): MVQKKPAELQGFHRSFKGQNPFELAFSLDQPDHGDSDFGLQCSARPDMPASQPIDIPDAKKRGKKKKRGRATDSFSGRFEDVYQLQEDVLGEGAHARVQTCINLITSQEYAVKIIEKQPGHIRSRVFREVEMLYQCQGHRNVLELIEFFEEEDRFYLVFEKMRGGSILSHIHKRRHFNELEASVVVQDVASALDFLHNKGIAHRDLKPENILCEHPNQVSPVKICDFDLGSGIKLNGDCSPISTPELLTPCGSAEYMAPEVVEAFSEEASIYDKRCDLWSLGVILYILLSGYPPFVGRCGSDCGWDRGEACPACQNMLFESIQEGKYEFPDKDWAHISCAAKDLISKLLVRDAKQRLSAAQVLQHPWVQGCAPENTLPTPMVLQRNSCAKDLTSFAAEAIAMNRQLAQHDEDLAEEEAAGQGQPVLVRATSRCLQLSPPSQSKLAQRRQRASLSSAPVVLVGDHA

Turning to `O=C(O[C@H]1CN[C@H](C#Cc2cc3ncnc(Nc4ccc(OCc5cccc(F)c5)c(Cl)c4)c3s2)C1)N1CCOCC1`, the inhibition is -0.32% in assay [1]; 0.93% in [2]; 0.57% in assay [3]; -0.11% in assay [4]; 0.31% in assay [5]; -0.64% in [6]. Also, the inhibition in [7] is -0.5%; in [8], 6.71%; in [9], 5.07%; in assay [10], 1.14%; in assay [11], 10.1%; in assay [12], 1.79%. Also, the inhibition is 0.94% in assay [13]; 3.76% in assay [14]; 4.67% in [15]; 4.6% in assay [16]; 11.4% in [17]; 5.13% in assay [18]. For the same molecule, the inhibition in assay [19] is 13.2%; in [20] it was 6.4%.
Regarding `CC(C)c1ccc(-c2cc(-c3c[nH]nc3-c3ccccn3)ccn2)cc1`, the inhibition was -0.6% in assay [1]; 0.39% in assay [2]; -0.35% in assay [3]; 0.58% in assay [4]; -0.11% in [5]; 0.63% in assay [6]. For the same molecule, the inhibition in assay [7] is 6.51%; in [8], 1.23%; in assay [9] it was 1.49%; in [10], -3.53%; in assay [11], 0.71%; in assay [12], -0.28%. Also, the inhibition in assay [13] was 0.5%; in [14], 1.44%; in [15], 3.48%; in assay [16] it was 1.48%; in [17], 3.11%; in assay [18], 0.97%. The figures for the inhibition in assay [19] and in [20] were 2.83% and -2.82%, respectively.
On to `Cc1ccc(-c2cc3c(NC(=O)C4CC4)ncnc3o2)cc1`, for which the inhibition in assay [1] was determined as 4.66%; in assay [2], 1.46%; in [3], 0.28%; in assay [4] it was 1.78%; in [5], 1.3%; in assay [6] it was 2.67%. Also, the inhibition is 2.29% in [7]; 5.62% in assay [8]; 5.21% in [9]; 3.78% in [10]; 7.2% in assay [11]; 1.77% in assay [12]. Besides, the inhibition worked out at 3.33% in [13]; 2.47% in [14]; 4.56% in assay [15]; 1.56% in assay [16]; 6.36% in assay [17]; 1.94% in assay [18]. Besides, the values for the inhibition in assay [19] and in [20] were 5.77% and 1.3%, respectively.
On to `COC(=O)Nc1nc2cc(Oc3ccc(NC(=O)Nc4ccccc4)cc3)ccc2[nH]1`, for which the inhibition was 3.19% in [1]; -1.72% in assay [2]; 5.13% in assay [3]; 1.49% in assay [4]; 1.44% in assay [5]; 1.74% in [6]. In addition, the inhibition in assay [7] came to 2.32%; in assay [8] it was 2.28%; in assay [9], 4.31%; in [10], 1.57%; in [11] it was 2.58%; in assay [12], 1.19%. Besides, the inhibition in assay [13] is 0.89%; in assay [14] it was 0.33%; in assay [15] it was 2.1%; in [16], 3%; in [17] it was 6.54%; in assay [18], 1.92%. Besides, the inhibition in [19] was 4.02%; in assay [20], 0.31%.
As for `Nc1nonc1-c1nc2cnccc2n1C1CC1`, the inhibition in assay [1] is 4% and -1.82%; in assay [2] it was 1.88% and -0.85%; in [3], 3.6% and -3.51%; in [4], 1.36% and 1.4%; in assay [5], 1.45% and 0.82%; in [6], 5.15% and 2.54%. The inhibition in assay [7] was 6.05% and 1.43%; in assay [8], 6.69% and 4.73%; in assay [9], 23.2% and 20.6%; in assay [10], 7.63% and 5.91%; in assay [11], 22.6% and 19%; in assay [12] it was 3.74% and 2.4%. Further, the inhibition was 11% and 8.22% in [13]; 10.2% and 12.6% in [14]; 66.9% and 71.4% in assay [15]; 3.95% and 1.61% in assay [16]; 9.32% and 10.2% in [17]; 4.37% and 1.55% in assay [18]. Besides, the inhibition in [19] was 18.2% and 15.1%; in [20] it was 3.55% and -0.71%.
Regarding `COc1ccc(Nc2ncc(-c3ccccc3)o2)cc1OC`, the inhibition in assay [1] is 1.47%; in [2], 0.15%; in [3] it was 5.3%; in assay [4], -0.12%; in assay [5], -0.35%; in [6], 0.05%. Moreover, the inhibition in assay [7] amounted to 0.81%; in assay [8] it was 2.68%; in [9], 20.4%; in assay [10], 4.59%; in assay [11], 26.7%; in assay [12], 2.3%. Besides, the inhibition in assay [13] amounted to 19.4%; in [14], 0.74%; in assay [15], 8.76%; in [16] it was 2.58%; in assay [17], 28.8%; in [18] it was 4.65%. Further, the inhibition in [19] is 26.1%; in assay [20] it was 1.48%.

The term inhibition denotes the drop in the measured response relative to a control, in per cent.
